# In PubChem BioAssay (NCATS):
# Inconclusive results are not listed. A call without a number means that no potency is given here. Calls of active or inactive are those of the source. Calls follow the shape of the dose curve; as a rule, active = well fitted cell-killing curve with a large enough effect; inconclusive = small, poorly fitted or top-dose-only effect; inactive = flat fitted curve, though single readings scatter.
# Assay: Cell Viability - LYMP2-021 (AID 974);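 also: compound exposure lasts 24 hours at 37 °C; nearly all actives have a fitted effect of over 55% in size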
# Conditions: LYMP2-021 lymphoblastoid cells viability; series mostly up to 92.2 µM
# From the text: NIH Chemical Genomics Center [NCGC]
# NIH Molecular Libraries Screening Centers Network [MLSCN]
# National Institutes of Environmental Health Sciences [NIEHS]
# National Toxicology Program [NTP]
# We have developed a 1536-well cell-based assay for quantitative high throughput screening (qHTS) against a number of cell lines to determine in vitro cytotoxicity of small molecules. This particular assay uses a human lymphoblastoid cell line (LYMP2-021) purchased from Coriell Institute for Medical Research.
# NCGC Assay Protocol Summary:
# The CellTiter-Glo luminescent cell viability assay (Promega) is a homogeneous method to measure the number of viable cells in culture. The end point readout of this assay is based on quantitation of intracellular ATP, an indicator of metabolic activity, using the luciferase reaction. Luciferase catalyzes the oxidation of beetle Luciferin to oxyluciferin and light in the presence of ATP. The luminescent signal is proportional to amount of ATP present.
# Using the CellTiter-Glo luminescent cell viability assay, the amount of cellular ATP was measured in the lymphoblastoid cell line with complete culture medium following compound treatment for 24 hours. The assay was performed in opaque white Kalypsys 1536-well plates. In the screen, tetraoctylammonium bromide was used as positive control. Library compounds were measured for their ability to cause acute toxicity in the cell line, as reflected by a decrease in intracellular ATP levels, in a concentration-dependent manner. […] AC50 values were determined from concentration-response data modeled with the standard Hill equation.
# qHTS protocol for CellTiter Glo lymphoblastoid cellular assay
# [Step] [Parameter] [Value] [Description]
# 1. Reagent; 5 uL; 2500 lymphoblastoid cells/well
# 2. Time; 5 hr; 37 C incubation
# 4. Controls; 23 nL; Tetraoctylammonium bromide 6.4pM to 92 uM
# 5. Time; 24 hr; 37 C incubation
# 6. Reagent; 5 uL; CellTiter Glo reagent
# 7. Time; 30 min; Room Temperature
# 8. Detection; Luminescence; Viewlux plate reader
# Keywords: cell viability, cytotoxicity, lymphoblastoid cell line, luminescence, NTPHTS, NTPHTS_NCGC, NIEHS, DSSTox, MLSMR, MLSCN, NIH Roadmap, qHTS, NCGC
# Potency is read from the fitted curve at half-maximal effect.
row,SMILES,Potency
1,CC(=O)OC1CC(C)OC(C)O1 (stereo not given),inactive
2,CCOC(=O)C1OC1c1ccccc1 (stereo not given),inactive
3,CCCCCCCCOc1ccc(C(=O)O)cc1,inactive
4,O=C(OCc1ccccc1)c1ccccc1O,inactive
5,COc1cc(-c2ccc(N=C=O)c(OC)c2)ccc1N=C=O,inactive
6,c1cc2c3c(c1)ccc1cccc(c13)C2,inactive
7,CCCCCCc1ccc(-c2ccc(C#N)cc2)cc1,inactive
8,c1ccc(SCCSc2ccccc2)cc1,inactive
9,CCNC(=S)NCC,inactive
10,COc1ccc([N+](=O)[O-])cc1N,inactive
11,CC(C)S,inactive
12,c1ccc2c(c1)ccc1ccccc12,inactive
13,CC(C)OCC1CO1 (stereo not given),inactive
14,c1ccc(Nc2cccc3ccccc23)cc1,inactive
15,CC(C)COC(=O)COc1cc(Cl)c(Cl)cc1Cl,inactive
16,CCCC(=O)OC(=O)CCC,inactive
17,c1ccc2ncccc2c1,inactive
18,CCCCNCC,inactive
19,O=C1c2ccccc2C(=O)C1(O)O,inactive
20,c1c[nH]cn1,inactive

row,SMILES,Potency
1,Nc1ccc(N)c(Cl)c1,inactive
2,Nc1cc([N+](=O)[O-])ccc1O,inactive
3,OCC(CBr)(CBr)CBr,inactive
4,Cc1ccc(C(=O)O)cc1[N+](=O)[O-],inactive
5,Oc1ccc(O)c2c(O)cccc12,50.1 µM (active)
6,c1ccc(COCc2ccccc2)cc1,inactive
7,Nc1cc(C(=O)O)c(O)c(S(=O)(=O)O)c1,inactive
8,C=CC(=O)CC,inactive
9,C/C=C/C=C/C=O,39.8 µM (active)
10,S=C(NC1CCCCC1)NC1CCCCC1,inactive
11,O=C(Cl)c1ccc([N+](=O)[O-])cc1,inactive
12,CC(=O)Nc1cccc(C)c1,inactive
13,CCCCOC(=O)COc1ccc(Cl)cc1Cl,inactive
14,Cc1ccccc1OCC1CO1 (stereo not given),inactive
15,C[Si](C)(C)Cl,inactive
16,O=C1OC(=O)c2ccccc21,inactive
17,NC(=O)Nc1nc2ccccc2[nH]1,inactive
18,CC(=O)OC(C(=O)c1ccccc1)c1ccccc1 (stereo not given),inactive
19,CC(/C=C/C=C(C)/C=C/C(=O)O)=C\C=C\C=C(C)\C=C\C=C(C)\C=C\C(=O)O,inactive
20,Oc1ccc2c(c1)OCO2,inactive
